# NOD2-RIPK2 inh – NOD2-RIPK2 binding disruptors in cells, primary screen, fluorescence, CHO cells, BLA complementation. actives 0.38% (n = 360,000). inhibition, % at 4.98 µM. CCF4 ratio. AID 624267, 2012; in the data active = inhibition above about 21%;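 also: 0% = vehicle only and 100% = reference blocker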
# TLR4 MyD88 comp – inhibitors of TLR4-MyD88 association in cells, primary screen, cell-based, HeLa CL3-4, BLA complementation, FRET ratio; Toll-like receptor 4 (Homo sapiens) + Myeloid differentiation primary response protein …; AID 861, 2007; inhibition, % at 8.4 µM; HeLa CL3-4 TLR4/MyD88 BLA complementation; actives 0.18% (n = 200,000); in the data active = inhibition above about 25%;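 also: 0% = vehicle and 100% = reference inhibitor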
# TLR9-MyD88 block – inhibitors of TLR9-MyD88 association in cells, primary screen, cell-based, CHO, BLA complementation, fluorescence | inhibition, % at 4.98 µM | Toll-like receptor 9 (Homo sapiens) + Myeloid differentiation primary response protein … | actives 0.21% (n = 340,000) | CCF4 FRET ratio;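 active = inhibition above the mean over all tested compounds plus 3 SD, cut at about 21% in these data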;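 also: 0% = DMSO only wells and 100% = clavulanate BLA inhibitor control wells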
# ABHD5 PLIN5 PPI – ABHD5-PLIN5 interaction inhibitors, primary screen, cell lysate, split luciferase complementation, luminescence | Split G. princeps luciferase complementation, 4 h | actives 0.78% (n = 360,000) | inhibition, % at 4 µM | Perilipin-5 (Homo sapiens) + 1-acylglycerol-3-phosphate O-acyltransferase ABHD5 (Homo …;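 active = inhibition above the mean inhibition across every tested compound plus 3 SD, cut at about 22% in these data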;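 also: 0% = DMSO only wells and the 100% control is not disclosed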
# Beta2AR agonist – beta2AR agonists driving receptor internalization, primary screen, cell-based, FAP fluorogen, flow cytometry; Beta-2 adrenergic receptor (Homo sapiens), P07550; Am2.2-beta2AR cells; response, % (test concentration not listed); actives 0.43% (n = 340,000); AID 504454, 2011;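 active = response above a set limit, near 3 SD of response in nonfluorescent compounds, cut at about 42% in these data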
# Exocytosis inh – LAMP-1 surface exposure blockers, TALL-104 cells – cell-based, flow cytometry, MLPCN library, primary screen. TALL-104 LAMP-1 surface exposure; cells stimulated with thapsigargin and PMA. inhibition, % at 10 µM. actives 0.66% (n = 360,000). AID 651702, 2012;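 active = inhibition above about 55%, limit read from the data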
# Granule exo CP1 – inhibitors of lytic granule exocytosis, confirmation, TALL-104 cells, flow cytometry, Cherry Pick01; shares compounds with Exocytosis inh; AID 651954, 2012; LAMP-1 externalization; stimulated with PMA plus thapsigargin; inhibition, % at 10 µM; actives 11% (n = 1,500); in the data active = inhibition above about 60%;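 also: 0% = stimulated vehicle wells and 100% = unstimulated wells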
# * marks the source's active call; other numbers are inactive results; / = not tested or not shown. Compounds with a hit are over-represented: about 2% of the library has one in this group of screens.
SMILES,NOD2-RIPK2 inh,TLR4 MyD88 comp,TLR9-MyD88 block,ABHD5 PLIN5 PPI,Beta2AR agonist,Exocytosis inh,Granule exo CP1
CCCCN(CC(O)COc1cccc(C)c1)CC(O)COc1cccc(C)c1 (configuration not stated),7.5,/,-11.1,1.0,-1.2,82.8*,-4.3
COc1ccc(C2CC(=O)Oc3c(C(CCN4CCCC(C)C4)c4ccc(N(C)C)cc4)c(OC)cc(OC)c32)cc1 (configuration not stated),-11.3,/,1.3,5.3,11.7,72.4*,-2.4
CCCCNc1c(-c2cccc(-c3ccc(OC)cc3)c2)nc2cc(C)ccn12,4.1,/,3.2,-15.8,25.5,-3.3,/
O=C(Nc1ccccc1Cl)c1cc(C2CCCN(C(=O)c3cccc(O)c3)C2)on1 (configuration not stated),-1.6,/,/,-1.0,/,-8.0,/
Clc1ccc(-c2c(C3=NCCCN3)nnn2-c2ccc(Cl)cc2)cc1,-14.0,/,-5.8,3.9,-0.9,56.2*,-2.8
COc1cccc(CN2CCN(C(=O)c3ccco3)CC2)c1,8.9,/,4.0,7.2,-8.3,87.0*,-9.7
CC(=O)Oc1ccc(C(=O)Nc2cccc(C(=O)NC(C)(C)C)c2)cc1,-4.2,2.7,0.1,1.5,-4.0,3.3,/
COc1ccc(C2CCCN2CC(O)COc2ccccc2C(C)C)cc1 (configuration not stated),-10.2,/,-2.0,-1.6,4.8,63.4*,-12.1
O=C(Nc1ccc(S(=O)(=O)NCc2ccco2)cc1)c1ccc2ccccc2n1,-10.8,-1.7,8.0,6.8,-30.0,97.7*,-9.1
COc1ccc(OC)c(Nc2c3ccccc3nc3ccccc23)c1,-3.6,/,-6.2,-11.2,-77.1,67.0*,-1.9
COc1c2ccoc2c(OC[C@@H](O)C(C)(C)O)c2oc(=O)ccc12,-5.8,-8.7,3.0,7.4,-7.7,63.3*,-5.1
CCCCNC(=O)C1(C)CCN1C(=O)c1ccc(OC)c(C(F)(F)F)c1 (configuration not stated),3.7,/,/,0.0,/,-5.6,/
C=C1c2nc3ccccc3n2C=C(c2ccc(C)cc2)N1c1ccccc1,-4.2,/,-10.2,4.8,-2.2,90.1*,-13.8
c1ccc(CNCCC(Cc2ccccc2)c2ccco2)cc1 (configuration not stated),-1.7,/,-8.3,-2.6,5.3,71.5*,-9.7
NC1(CO)COC(c2ccccc2)OC1 (configuration not stated),-9.5,/,1.7,2.8,/,5.1,/
CN(C)C1CN(Cc2cn(Cc3ccc(Cl)cc3)nn2)S(=O)(=O)C1 (configuration not stated),-7.9,/,/,1.3,/,6.7,/
Cc1ccc(C)c(S(=O)(=O)NCCCc2ccccc2)c1,-3.1,/,-5.7,-3.8,6.5,58.4*,-13.5
CCC(C)Nc1nc(-c2cccc(OC)c2O)nc2ccccc12 (configuration not stated),-5.5,7.1,-5.4,-0.9,4.3,75.5*,106.6*
CC(C)c1cc(=O)oc2c3c4c(cc12)CCCN4CCC3,7.3,6.5,0.6,1.3,-2.8,0.5,/
O=C(Nc1ccc(Br)cc1)c1cnc[nH]1,0.9,/,-5.7,8.1,3.5,0.8,/
CC(C)(C)NC(=O)CN1C(=O)NC(c2ccccc2)(c2ccccc2)C1=O,4.1,/,-14.8,-1.9,-4.8,84.7*,-4.5
Cn1c(=O)c([N+](=O)[O-])c(NCCCn2ccnc2)c2ccccc21,-2.5,/,-5.7,9.5,-3.3,-5.0,/
CC(=O)N1CCSc2ccc(S(=O)(=O)NCCc3ccc(C)cc3)cc21,1.1,/,4.5,-8.0,-7.9,62.5*,-10.2
c1ccc(CNc2nc(-c3ccccc3)nc3ccccc23)cc1,-1.6,/,4.2,-2.9,-7.8,1.7,/
COc1ccc(OC)c(CN2CCN(C(=O)c3ccco3)CC2)c1,-9.5,/,1.1,4.0,-3.3,6.3,/
SMILES,NOD2-RIPK2 inh,TLR4 MyD88 comp,TLR9-MyD88 block,ABHD5 PLIN5 PPI,Beta2AR agonist,Exocytosis inh,Granule exo CP1
COC(=O)[C@@]12C[C@@H](CC(=O)NCCCCc3ccccc3)C(=O)N(Cc3ccco3)C1=CCC(C)(C)C2,4.5,/,/,12.0,/,19.9,/
Cc1cc(C)cc(N2C(=O)CC(Sc3ccccc3C(=O)O)C2=O)c1 (configuration not stated),-9.3,/,1.6,14.4,5.2,83.8*,-11.5
O=C(CSc1n[nH]c(C2CCCC2)n1)NC1CCCC1,1.0,7.0,6.2,0.9,-1.3,1.6,/
Clc1ccc(/C=C\c2nccc3c2[nH]c2ccccc23)cc1,-56.7,-106.6,-73.5,-13.7,-0.8,87.7*,3.8
CN(CCCC1CCCC1)C(=O)c1cc(COc2ccc(F)c(F)c2)on1,-30.2,/,-8.8,-1.3,-3.0,68.5*,-10.6
COc1cccc(C2Nc3ccccc3C(=O)N2c2ccc(F)cc2)c1O (configuration not stated),-15.3,/,-3.9,2.4,13.2,66.3*,-10.3
COc1ccc(OC)c(Nc2c3c(nc4ccccc24)CCC3)c1,9.1,/,-3.2,-3.5,13.6,58.1*,-1.1
COc1cc(N=c2ssnc2Cl)cc(OC)c1,-16.7,-25.9,0.0,-2.4,30.2,-1.1,/
Cc1cc(C(=O)CN2C(=O)NC(C)(c3ccc(F)c(F)c3)C2=O)c(C)n1C1CC1 (configuration not stated),-2.7,/,-13.8,-3.7,/,60.2*,-14.5
COc1cccc(CNCCc2c[nH]c3ccccc23)c1OCc1ccccc1,-63.3,13.4,-2.2,12.7,18.5,64.7*,27.9
CCc1cccc2c(C(=O)C(NCCOC)c3ccccc3)c[nH]c12 (configuration not stated),3.0,/,-4.8,3.7,-0.5,65.8*,-9.7
COC(=O)c1c(NC(=O)C(=O)NCC2CCCO2)sc2c1CC(C)(C)OC2 (configuration not stated),-11.8,/,3.0,-5.2,-4.1,1.8,/
O=C1NC[C@H](CCCCN2CCN(CCc3ccccc3)C(=O)C2=O)N(CCC2CCCCC2)C1=O,-11.5,/,/,4.6,/,-5.2,/
O=Cc1cn(CC(O)CN2CCCCC2)c2ccccc12 (configuration not stated),-10.1,-1.8,-9.3,0.8,1.9,-2.5,/
CCOC(=O)C1(C)CCCN1C(=O)c1cccs1 (configuration not stated),-11.7,/,/,-0.4,/,-3.5,/
Cc1nc(-c2ccc(Cl)cc2)sc1C1(C)CC(c2ccccc2)=NO1 (configuration not stated),0.8,/,-9.6,-6.8,5.1,83.2*,-4.0
